Bioassay records as filed in PubChem.
NALP3 yeast inh = NALP3 inhibition in yeast | Yeast reconstituted NLRP3/ASC/caspase-1, beta-gal luminescence, 24 h | inhibition, % at 10 µM | hit rate 0.39% among 330,000;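 active = inhibition of 50% or more; inactive = inhibition below 50%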;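 note: plate controls were induced DMSO wells for no effect and uninduced yeast grown without galactose for full effect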
tim23-1 inh = tim23-1 yeast growth inhibition; S. cerevisiae tim23-1 growth, BacTiter-Glo luminescence, 24 h; inhibition, % at 20 µM; hit rate 1.3% among 330,000; AID 463212;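 active = growth inhibition of the mutant yeast at or above 50%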;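 note: temperature-sensitive mutant grown at 25 °C; plate controls were DMSO-treated mutant yeast for no effect and medium wells lacking yeast for full effect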
TIM10 inh = growth inhibitors of TIM10 yeast strain. S. cerevisiae TIM10 strain growth, BacTiter-Glo luminescence, 24 h. inhibition, % at 10 µM. hit rate 1.4% among 330,000. AID 463195;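 active = inhibition of 40% or more at the single tested concentration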;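 note: wild-type TIM10 isogenic control strain grown at permissive 25 °C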
CR mimetic SO = yeast age-related superoxide inhibition as caloric restriction mimetic; S. cerevisiae aged cells, superoxide DHE fluorescence; hits give low values; superoxide response (% of plate mean), % at 10 µM; hit rate 0.18% among 330,000;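 active = superoxide response under a set limit, about three screen SD below normal, cut at about 65% in these data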;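 note: yeast aged for seven days with compound at 30 °C before DHE staining; 100% = average MFI of all compound-treated wells on the plate with controls excluded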
tim10-1 inh = inhibits growth of tim10-1 mutant yeast. S. cerevisiae tim10-1 ts strain growth, BacTiter-Glo, 24 h. inhibition, % at 20 µM. hit rate 2.2% among 330,000;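 active = inhibition of at least 40%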;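 note: mutant grown at 25 °C; 0% = DMSO wells with yeast and 100% = wells holding no yeast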
tim10-1 conf = tim10-1 yeast growth inhibition, confirmed. shares compounds with tim10-1 inh. inhibition, % at 20 µM. AID 463213. S. cerevisiae tim10-1 ts strain growth, BacTiter-Glo, 24 h. hit rate 56% among 7,400;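 active = inhibition of yeast growth at or above a set limit in either of two repeat tests at 20 µM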;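 note: tim10-1 mutant grown at permissive 25 °C to find synthetic lethal compounds; 0% = DMSO yeast wells and 100% = medium wells without yeast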
tim10 confirm = confirmation of TIM10 yeast growth inhibitors | shares compounds with TIM10 inh | S. cerevisiae tim10 strain growth, BacTiter-Glo luminescence, 24 h | inhibition, % at 10 µM | hit rate 63% among 4,600 | AID 463215;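 active = inhibition of yeast growth at or above a set limit in either of two replicates at 10 µM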;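 note: this counterscreen used the strain with wild-type TIM10; 0% = yeast with DMSO and 100% = medium wells lacking yeast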
An asterisk follows results filed as active. Hits are enriched below; roughly 3.8% of the tested compounds scored in any of these assays.

For COC(=O)c1ccc(C(C(=O)NC2CCCCC2)N(Cc2ccc(F)cc2)C(=O)Cc2cccs2)cc1 (configuration not stated) the results were NALP3 yeast inh 9, tim23-1 inh 8, TIM10 inh -6, CR mimetic SO 92 and tim10-1 inh 15.
For Cc1ccc(-c2[nH]nc(N)c2N=Nc2ccccc2C)cc1 the results were NALP3 yeast inh 29, tim23-1 inh 20, TIM10 inh 45*, CR mimetic SO 101, tim10-1 inh 56*, tim10-1 conf 0 and tim10 confirm 46*.
`Cc1cc(C)nc(Sc2ccc(C=O)cc2[N+](=O)[O-])n1` gave NALP3 yeast inh 1, tim23-1 inh 15, TIM10 inh 11, CR mimetic SO 101 and tim10-1 inh 19.
Screening CCCN(CC(=O)Nc1ccc(Cl)cc1Cl)C(=O)/C=C/c1cc(OC)ccc1OC returned NALP3 yeast inh 14, tim23-1 inh 2, TIM10 inh -9, CR mimetic SO 101 and tim10-1 inh 20.
`N/C(=N\OC(=O)COc1ccc(Cl)cc1Cl)c1cccnc1` gave NALP3 yeast inh 25, tim23-1 inh 19, TIM10 inh 24, CR mimetic SO 107 and tim10-1 inh 20.
For Cc1ccc(CSc2nnc(-c3cccs3)n2C)cc1 the results were NALP3 yeast inh 25, tim23-1 inh 43, TIM10 inh 25, CR mimetic SO 108 and tim10-1 inh 23.
CCOC(=O)Cc1csc(Nc2ccc(Cl)cc2)n1 was read as NALP3 yeast inh -52, tim23-1 inh 40, TIM10 inh 48*, CR mimetic SO 91, tim10-1 inh 52*, tim10-1 conf 41* and tim10 confirm 36*.
For COc1ccc(O)c(C(=O)/C=C/c2cc3ccccc3o2)c1 the results were NALP3 yeast inh 17, tim23-1 inh 39, TIM10 inh 48*, CR mimetic SO 114, tim10-1 inh 57*, tim10-1 conf 37* and tim10 confirm -11.
For Cc1ccc(C(=O)Nc2cccc3[nH]c(C(F)(F)F)nc23)cc1 the results were NALP3 yeast inh 15, tim23-1 inh 9, TIM10 inh 20, CR mimetic SO 105 and tim10-1 inh 8.
For Cc1nnc(Nc2ccccn2)c2ccccc12 the results were NALP3 yeast inh 32, tim23-1 inh 46, TIM10 inh 85*, CR mimetic SO 107, tim10-1 inh 66*, tim10-1 conf 71* and tim10 confirm 83*.
Screening CC1(C)CC(=O)C2=C(C1)Nc1ccccc1N=C2 returned NALP3 yeast inh 4, tim23-1 inh 46, TIM10 inh 41*, CR mimetic SO 103, tim10-1 inh 49*, tim10-1 conf 44* and tim10 confirm 34*.
`CCc1cccc2c(C(=O)COC(=O)c3ccc([N+](=O)[O-])s3)c[nH]c12` gave NALP3 yeast inh 47, tim23-1 inh -93, TIM10 inh 74*, CR mimetic SO 85, tim10-1 inh 64*, tim10-1 conf 23 and tim10 confirm 76*.
CCCCCCC(=O)N(O)C1CC(=O)N(Cc2ccccc2)C1=O (configuration not stated) was read as NALP3 yeast inh 13, tim23-1 inh 24, TIM10 inh 43*, CR mimetic SO 105, tim10-1 inh 45*, tim10-1 conf 41* and tim10 confirm 27.
Screening O=C(NCc1ccccn1)C(=O)NCC1OCCN1S(=O)(=O)c1ccc(Cl)cc1 (configuration not stated) returned NALP3 yeast inh 15, tim23-1 inh 5, TIM10 inh -3, CR mimetic SO 92 and tim10-1 inh 17.
COC(=O)C1CCN(C(=O)c2sc3nc(-c4ccc(F)cc4)cn3c2C)CC1 was read as NALP3 yeast inh 4, tim23-1 inh 40, TIM10 inh 55*, CR mimetic SO 99, tim10-1 inh 70*, tim10-1 conf 64* and tim10 confirm 35*.
For Cc1ccc(NC(=O)CN2CCCC2c2cccn2C)c(Br)c1 (configuration not stated) the results were NALP3 yeast inh 20, tim23-1 inh 25, TIM10 inh 2, CR mimetic SO 95 and tim10-1 inh 2.
Screening Cc1ccsc1/C=N/n1c(COc2ccccc2)n[nH]c1=S returned NALP3 yeast inh 31, tim23-1 inh 30, TIM10 inh 24, CR mimetic SO 86 and tim10-1 inh 35.
Screening Cc1ccccc1-n1sc2cc(F)ccc2c1=O returned NALP3 yeast inh 24, tim23-1 inh 41, TIM10 inh 49*, CR mimetic SO 92, tim10-1 inh 40*, tim10-1 conf 38* and tim10 confirm 70*.
`Cc1cccc(C=Nc2ccc3c4c(cccc24)CC3)c1O` gave NALP3 yeast inh 25, tim23-1 inh 38, TIM10 inh 24, CR mimetic SO 94 and tim10-1 inh 38.
For Cc1ccc2c3c1C1(C(=O)N3C(C)(C)CC2C)C(C#N)=C(N)Oc2cc(O)ccc21 (configuration not stated) the results were NALP3 yeast inh 1, tim23-1 inh 9, TIM10 inh 12, CR mimetic SO 101 and tim10-1 inh 10.
Oc1ccc(/C=N/Nc2ccc(C(F)(F)F)cn2)cc1 was read as NALP3 yeast inh -33, tim23-1 inh 34, TIM10 inh 48*, CR mimetic SO 82, tim10-1 inh 44*, tim10-1 conf 28 and tim10 confirm 30.
COc1cc(C(=O)Oc2ccc3ccc(O)cc3c2)cc(OC)c1OC was read as NALP3 yeast inh -5, tim23-1 inh 44, TIM10 inh 42*, CR mimetic SO 107, tim10-1 inh 47*, tim10-1 conf 32* and tim10 confirm 39*.
Screening CN(C)CCCN(C(=O)c1ccc(Cl)s1)c1nc2cc3c(cc2s1)OCO3 returned NALP3 yeast inh 22, tim23-1 inh 18, TIM10 inh 42*, CR mimetic SO 107, tim10-1 inh 48*, tim10-1 conf 46* and tim10 confirm 23.
Screening Cc1ccc(CSc2nnc(-c3cccc(S(=O)(=O)N4CCOCC4)c3)n2CC(C)C)cc1 returned NALP3 yeast inh 0, tim23-1 inh 28, TIM10 inh 20, CR mimetic SO 97 and tim10-1 inh 17.
O=[N+]([O-])c1cccc(NC(=S)NCCc2ccccc2)c1 was read as NALP3 yeast inh 3, tim23-1 inh 32, TIM10 inh 46*, CR mimetic SO 133, tim10-1 inh 47*, tim10-1 conf 30* and tim10 confirm 17.
